Data taken from PubChem BioAssay AID1159580 (chemical genetic matrix, 2015).
Values joined by “and” are separate entries in the source; they are usually repeats but may differ in a detail not shown here. Equal entries are not always repeated. Out of some 5,500 compounds screened, about 2,000 (36%) were called active. Inconclusive results (about 18%) are left out. Cut-off read from the data, not from the text of the source: active = normalized growth mostly below about 0.91 (no sharp cut-off); inconclusive = no clear call, values can overlap the other calls; inactive = mostly above about 0.92. Some of the results follow.

Assay: chemical genetic growth profiling, strain panel (AID 1159580);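 note: tested at 20 µM; growth read once vehicle control cultures reached saturation at 30 °C; 1 = growth at the plate median or of vehicle wells; lower values mean less growth of the strain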
Conditions: S. cerevisiae deletion strains, growth OD

Measured: normalized growth

CC1CCC2(OC1)OC1CC3C4CC[C@H]5C[C@@H](O)CC[C@]5(C)C4CC(=O)[C@]3(C)C1C2C (stereo partly specified)
inactive: locus YAL013W, strain DEP1, stronger effect = lower value 1.01 | locus YAL021C, strain ccr4, stronger effect = lower value 0.997 | locus YAL026C, strain drs2, stronger effect = lower value 1.03 | locus YAL030W, strain snc1, stronger effect = lower value 1.01 | locus YBL061C, strain skt5, stronger effect = lower value 1.02 | locus YBR009C, strain hhf1, stronger effect = lower value 0.983 | locus YBR021W, strain FUR4, stronger effect = lower value 0.991 | locus YBR023C, strain chs3, stronger effect = lower value 1.02 | locus YBR171W, strain sec66, stronger effect = lower value 1.02 | locus YBR229C, strain ROT2, stronger effect = lower value 1.01 | locus YBR231C, strain swc5, stronger effect = lower value 0.996 | locus YBR279W, strain paf1, stronger effect = lower value 1.01 | locus YCL011C, strain gbp2, stronger effect = lower value 1.04 | locus YCL016C, strain dcc1, stronger effect = lower value 1.01 | locus YCL029C, strain bik1, stronger effect = lower value 0.973 | locus YCL061C, strain MRC1, stronger effect = lower value 1.02 | locus YCL069W, strain vba3, stronger effect = lower value 1.02 | locus YCR088W, strain abp1, stronger effect = lower value 1.03 | locus YDL005C, strain med2, stronger effect = lower value 1.01 | locus YDL035C, strain GPR1, stronger effect = lower value 1.01 | locus YDL040C, strain nat1, stronger effect = lower value 1.01 | locus YDL074C, strain BRE1, stronger effect = lower value 0.974 | locus YDL101C, strain DUN1, stronger effect = lower value 1.01 | locus YDL134C, strain PPH21, stronger effect = lower value 1.01 | locus YDL185W, strain tfp1, stronger effect = lower value 0.981 | locus YDL192W, strain arf1, stronger effect = lower value 0.992 | locus YDR001C, strain nth1, stronger effect = lower value 1.01 | locus YDR069C, strain doa4, stronger effect = lower value 1 | locus YDR101C, strain arx1, stronger effect = lower value 0.974 | locus YDR137W, strain rgp1, stronger effect = lower value 1.02 | locus YDR150W, strain NUM1, stronger effect = lower value 1.01 | locus YDR159W, strain sac3, stronger effect = lower value 0.962 | locus YDR162C, strain NBP2, stronger effect = lower value 1.01 | locus YDR195W, strain ref2 1.04 | locus YDR297W, strain sur2, stronger effect = lower value 0.995 | locus YDR318W, strain mcm21, stronger effect = lower value 0.975 | locus YDR334W, strain swr1, stronger effect = lower value 1.01 | locus YDR335W, strain msn5, stronger effect = lower value 1.02 | locus YDR388W, stronger effect = lower value 0.982 | locus YDR392W, strain spt3, stronger effect = lower value 0.866 | locus YDR502C, strain sam2, stronger effect = lower value 0.98 | locus YEL003W, strain gim4, stronger effect = lower value 0.999 | locus YEL037C, strain rad23, stronger effect = lower value 1.02 | locus YEL061C, strain CIN8 (second series), stronger effect = lower value 1.01 | locus YEL061C, strain CIN8, stronger effect = lower value 1.01 | locus YER015W, strain faa2, stronger effect = lower value 1 | locus YER016W, strain bim1, stronger effect = lower value 1.01 | locus YER110C, stronger effect = lower value 0.978 | locus YER111C, strain swi4, stronger effect = lower value 1.01 | locus YER155C, strain BEM2 (second series), stronger effect = lower value 0.97 | locus YER155C, strain BEM2, stronger effect = lower value 1.01 | locus YER167W, strain BCK2, stronger effect = lower value 1.01 | locus YFR010W, strain ubp6, stronger effect = lower value 0.997 | locus YGL078C, strain dbp3, stronger effect = lower value 0.982 | locus YGL086W, strain mad1, stronger effect = lower value 0.998 | locus YGL167C, strain pmr1, stronger effect = lower value 1.01 | locus YGL173C, strain kem1, stronger effect = lower value 0.992 | locus YGL227W, strain vid30, stronger effect = lower value 1.02 | locus YGL240W, strain doc1, stronger effect = lower value 1 | locus YGL248W, strain PDE1, stronger effect = lower value 1.02 | locus YGL253W, strain hxk2, stronger effect = lower value 1.01 | locus YGR078C, strain PAC10, stronger effect = lower value 0.989 | locus YGR135W, strain pre9, stronger effect = lower value 0.987 | locus YGR229C, strain SMI1, stronger effect = lower value 1 | locus YGR252W, strain gcn5, stronger effect = lower value 0.992 | locus YHR013C, strain ard1, stronger effect = lower value 1.02 | locus YHR027C, strain rpn1, stronger effect = lower value 1.02 | locus YHR030C, strain SLT2, stronger effect = lower value 1.01 and 0.963 | locus YHR079C, strain IRE1 (second series), stronger effect = lower value 0.988 | locus YHR079C, strain IRE1, stronger effect = lower value 0.962 | locus YHR094C, strain hxt1, stronger effect = lower value 0.991 | locus YHR129C, strain ARP1, stronger effect = lower value 1 | locus YHR142W, strain chs7, stronger effect = lower value 1.03 | locus YHR200W, strain rpn10, stronger effect = lower value 0.987 | locus YIL066C, strain RNR3, stronger effect = lower value 1.01 | locus YIL073C, strain SPO22, stronger effect = lower value 0.983 | locus YIL125W, strain kgd1, stronger effect = lower value 0.989 | locus YIR030C, strain dcg1, stronger effect = lower value 0.984 | locus YJL092W, strain hpr5, stronger effect = lower value 1.01 | locus YJL095W, strain BCK1 (second series), stronger effect = lower value 1.01 | locus YJL095W, strain BCK1, stronger effect = lower value 1 and 0.964 | locus YJL115W, strain asf1, stronger effect = lower value 1.03 | locus YJL129C, strain trk1, stronger effect = lower value 1.04 | locus YJL134W, strain LCB3, stronger effect = lower value 1.01 | locus YJL154C, strain vps35, stronger effect = lower value 1.03 | locus YJL164C, strain tpk1, stronger effect = lower value 0.989 | locus YJL166W, strain qcr8, stronger effect = lower value 1 | locus YJL168C, strain set2, stronger effect = lower value 0.986 | locus YJL187C, strain SWE1 (second series), stronger effect = lower value 0.997 | locus YJR043C, strain POL32, stronger effect = lower value 1 | locus YJR066W, strain TOR1, stronger effect = lower value 0.927
